Compounds without any hit were thinned out: in the full panel of roughly 79,000, 15% have a hit. Rule as the data show it: active = growth inhibition above about 70%; inactive = the rest.
Key:
[1] = NCI Yeast Anticancer Drug Screen. Data for the rad50 strain (AID 155);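 also: 0% = growth of vehicle-only cultures of the same strain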; conditions: S. cerevisiae rad50 strain growth inhibition; at 50.0 µM; stronger effect = higher value
How it was run: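 Readout: growth inhibition relative to vehicle-treated cultures. Compound exposure was carried out in a genetically defined yeast strain deficient in DNA damage repair.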

[2] = NCI Yeast Anticancer Drug Screen. Data for the mec2-1 strain (AID 157); conditions: S. cerevisiae mec2-1 strain, at 50.0 µM, stronger effect = higher value
How it was run: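 Compounds were applied to mec2-1 yeast cells. Their growth was then compared with that of vehicle-treated cultures to give growth inhibition.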

[3] = NCI Yeast Anticancer Drug Screen. Data for the sgs1 mgt1 strain (AID 161);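 also: 0% = growth of cultures given vehicle only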; conditions: S. cerevisiae sgs1 mgt1 strain, at 50.0 µM, stronger effect = higher value
How it was run: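 Growth of a repair-deficient yeast mutant was monitored after compound treatment and expressed as inhibition relative to vehicle-treated cultures.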

[4] = NCI Yeast Anticancer Drug Screen. Data for the cln2 rad14 strain (AID 165);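 also: 0% = growth equal to vehicle treated cultures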; conditions: S. cerevisiae cln2 rad14 strain, at 50.0 µM, stronger effect = higher value
How it was run: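 Strain: cln2 rad14 yeast, altered in cell cycle control and DNA damage repair. Read-out: growth inhibition vs vehicle.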

[5] = NCI Yeast Anticancer Drug Screen. Data for the bub3 strain (AID 167); conditions: S. cerevisiae bub3 mutant strain, at 50.0 µM, stronger effect = higher value
How it was run: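 Readout: yeast growth inhibition, expressed relative to vehicle-only wells. The test organism is a mutant strain from a panel with lesions in DNA repair or checkpoint genes.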

[6] = NCI Yeast Anticancer Drug Screen. Data for the mlh1 rad18 strain (AID 175); conditions: S. cerevisiae mlh1 rad18 strain growth inhibition; at 50.0 µM; stronger effect = higher value
How it was run: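 A repair-deficient yeast strain is exposed to test compound, and growth is scored relative to vehicle-treated controls.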

Measured: growth inhibition

COc1ccc([N+](=O)[O-])c(C(OC(C)=O)OC(C)=O)c1OC(C)=O
inactive: [1] 4% | [2] 5.6% | [3] 20.2% | [4] 9% | [5] 1.15% | [6] -9.4%

CC(=O)NC(=O)CCc1ccccc1
inactive: [1] -12.2% | [2] -12.7% | [3] -20.3% | [4] -26.1% | [5] -8.15% | [6] -6%

COc1ccc(OC)c(/C=C/C(=O)NC(CO)CSCSC)c1 (stereo not drawn)
inactive: [1] -0.35% | [2] 4.75% | [3] -3.9% | [4] -10.8% | [5] 21.5% | [6] -24.4%

CCCCCCCCCCCCCCCCOc1ccc(OC)cc1C(=O)NNC(=S)SC
inactive: [1] 14.7% | [2] -0.1% | [3] 24.6% | [4] 8.55% | [5] 34% | [6] 21.2%

CC(=O)Nc1ccc2c(c1)C(P(=O)(OC(C)C)OC(C)C)c1ccccc1-2 (stereo not drawn)
inactive: [1] 6% | [2] 19.6% | [3] 18.1% | [4] -1.4% | [5] 34.4% | [6] -2.8%

CC(=O)NCC(O)C(O)C(O)C(O)COC(=O)c1ccccc1 (stereo not drawn)
inactive: [1] 6.6% | [2] -1.25% | [3] 19.2% | [4] -6.45% | [5] -2.15% | [6] -5%

COC(=O)C1=CO[C@@H](C)[C@@H]2Cn3ccc4c5ccccc5nc-4c3C[C@H]12
inactive: [1] 2.4% | [2] -17.4% | [3] 14% | [4] 4.5% | [5] -3.9% | [6] 1.4%

COC(=O)c1sc(C(=O)OC)c2c1CSC2
inactive: [1] -6% | [2] 5.35% | [3] -18.4% | [4] 2.55% | [5] -8% | [6] 13.2%

COc1c(-c2ccc(F)cc2)oc2c(CC(=O)O)cccc2c1=O
inactive: [1] -0.35% | [2] -19.2% | [3] -27.1% | [4] 3.2% | [5] -7.6% | [6] -26.5%

O=C(C[n+]1ccccc1CCCO)c1ccc(F)cc1
inactive: [1] 3.55% | [2] -19.7% | [3] 4.6% | [4] 28.3% | [5] 3% | [6] 8.45%

O=C1c2ccccc2C(=O)C1(O)c1c[nH]c2ccccc12
inactive: [1] -1.55% | [2] 12.1% | [3] 4.25% | [4] 6.85% | [5] -18% | [6] 23.6%

Oc1ccccc1CN1CCOCC1
inactive: [1] 22.4% | [2] 9.3% | [3] 26.9% | [4] 13.8% | [5] -7.2% | [6] 28.5%

CN(C(=O)c1ccccc1)C1CCCC(=O)CC1 (stereo not drawn)
inactive: [1] -2.35% | [2] -10% | [3] 8.25% | [4] 9.95% | [5] -13.6% | [6] -65%

O=[N+]([O-])C(=C1NCCN1)C(Cl)=C(Cl)Cl
inactive: [1] -43% | [2] -27.9% | [3] 5.3% | [4] -18.6% | [5] -1.2% | [6] -26%

O=S(=O)(Cc1ccccc1)/C(=C\c1ccccc1)c1ccccc1
inactive: [1] -6.65% | [2] 11.4% | [3] 2.4% | [4] 0.1% | [5] 6.6% | [6] 5.5%

Cc1cc(Br)ncc1[N+](=O)[O-]
inactive: [1] -12.8% | [2] 3.3% | [3] -1.25% | [4] -6% | [5] -3.7% | [6] -7.6%

C=CCc1ccc(O)c(OC)c1
inactive: [1] 36% | [2] -3.25% | [3] -10.4% | [4] 9.7% | [5] 26.4% | [6] 25%

CCOC(=O)CC(C(=O)OCC)C(=O)OCC
inactive: [1] -7.4% | [2] -11.4% | [3] -8.1% | [4] -6.35% | [5] 5.45% | [6] -4.1%

CCc1ccccc1NC(=O)NCC(C)C
inactive: [1] -7.65% | [2] -20.3% | [3] 5.85% | [4] -3.8% | [5] 2.7% | [6] -4.35%

CSc1nc(NC2OCC(O)C(O)C2O)c(Cl)c(=O)[nH]1 (stereo not drawn)
inactive: [1] -13.5% | [2] -2.1% | [3] 12.3% | [4] -4.15% | [5] 2.55% | [6] 0.75%

O=C(NNCCO)C(O)C(O)C(O)C(O)CO (stereo not drawn)
inactive: [1] -31.4% | [2] 7.15% | [3] 2.95% | [4] 5.25% | [5] -4.7% | [6] 13.2%

CC(C)c1cccc(C(C)(C)C)n1
inactive: [1] 16.1% | [2] 30.5% | [3] -2.7% | [4] -3.65% | [5] 0.3% | [6] 11.1%

COc1cc2c(c(O)c1C)C(=O)CC(c1ccccc1)O2 (stereo not drawn)
inactive: [1] 15.4% | [2] -46.3% | [3] 16% | [4] 2.15% | [5] -4.25% | [6] 11.7%

NC(=O)CNC(=O)[C@@H]1CC(OCCC(=O)O)CN1C(=O)C1CCCN1C(=O)OCc1ccccc1 (stereo partly drawn)
inactive: [1] 0.05% | [2] -0.8% | [3] 1.8% | [4] 6.25% | [5] 1.3% | [6] 6.75%

O=C(OCC1OCOC(COC(=O)c2ccccc2)C(OC(=O)c2ccccc2)C1OC(=O)c1ccccc1)c1ccccc1 (stereo not drawn)
inactive: [1] 9.85% | [2] 8.35% | [3] -4.6% | [4] -13.8% | [5] -0.65% | [6] 19.6%

COC(=O)Cc1cccc2c(=O)c(S(=O)(=O)NC(=O)Nc3ccc(Cl)cc3)c(-c3ccccc3)oc12
inactive: [1] 20.9% | [2] 23.1% | [3] 31.6% | [4] 50.4% | [5] 35.4% | [6] 17.8%

O=[N+]([O-])c1ccccc1C=NC12CC3CC(CC(C3)C1)C2
inactive: [1] 15% | [2] -9.15% | [3] 9.95% | [4] -49.2% | [5] -15.3% | [6] 3.45%

CC(NC(=O)C(C)(C)C)c1ccc(-c2ccccc2)cc1 (stereo not drawn)
inactive: [1] 11.8% | [2] 29.6% | [3] 9.2% | [4] 12.6% | [5] 2% | [6] 10.8%

O=[N+]([O-])c1ccc(Cl)c(N=Nc2ccccn2)c1
inactive: [1] 20.2% | [2] -14.9% | [3] 21.4% | [4] -36.9% | [5] -10% | [6] 18.6%

O=C1C(N=Nc2ccc(Br)cc2)Sc2nc3ccccc3n21 (stereo not drawn)
inactive: [1] 8.2% | [2] -12.4% | [3] 6.45% | [4] -27.4% | [5] 17.1% | [6] 10.3%

COc1ccc2nccc(N)c2c1
inactive: [1] 31.9% | [2] -7.95% | [3] 15.1% | [4] 11.5% | [5] -8.05% | [6] 20.9%

CC(C)CCCC(C)C1CCC2C3CCC4=CC(=O)C=CC4(C)C3CCC12C (stereo not drawn)
inactive: [1] 45.1% | [2] 35.2% | [3] 47.6% | [4] 19.1% | [5] 0.85% | [6] 41%

N/C(=N\C(=O)OCCOC(=O)/N=C(/N)c1ccccc1)c1ccccc1
inactive: [1] -3.5% | [2] -8.5% | [3] -6.05% | [4] -20.5% | [5] -3.1% | [6] -27.1%

N#Cc1nnn2c1nc(N)c1c(Cl)cccc12
inactive: [1] 0.75% | [2] -17.1% | [3] -4.6% | [4] -0.05% | [5] -11.8% | [6] -8.35%

CN1CCC2(CC1)C(=O)N(NC(N)=O)C(=O)C2c1ccccc1 (stereo not drawn)
inactive: [1] 15% | [2] 2.15% | [3] 5.7% | [4] 1.2% | [5] 1% | [6] 13.8%

N/C(=N\O)C(=O)c1ccccc1
inactive: [1] 9.8% | [2] -12.8% | [3] -5.8% | [4] -5.3% | [5] 2.35% | [6] 3.95%

O=C(CCCCC(=O)OC1CCCCC1)OC1CCCCC1
inactive: [1] -4.95% | [2] 3.65% | [3] -6.45% | [4] -60.3% | [5] -1.05% | [6] 10.8%

CC(C)C1NC(=O)NC1=O (stereo not drawn)
inactive: [1] -4% | [2] -23.2% | [3] -3.7% | [4] 10.7% | [5] 0.65% | [6] -4.4%
